This passage reports outcome results from PubChem BioAssay AID588742 (Southern Research Specialized Biocontainment Screening …, 2011).

Molecules are shown by their SMILES. The whole screen tested about 1,800 compounds, of which about 410 (23%) were called active. How the calls were made is not given here. The list is a sample of the results. Measured potencies and affinities stand elsewhere.

This assay in a line: viability of Vero cells under compound – cytotoxicity control for flavivirus capping enzyme inhibitors (AID 588742). The following applies: cytotoxicity counter-screen; series mostly up to 40 µM. A general note: The purpose of a counterscreen is to sort out artefacts and off-target activity.
Regarding `Nc1cc2nsnc2cc1Br`, the result was inactive.

Consider `COc1cccc(/C=C2\Oc3cc(OCC(=O)N4Cc5ccccc5C[C@H]4C(=O)O)ccc3C2=O)c1`, for which the molecule was classed as inactive.

As for `O=C(N/N=C/c1ccc(N2CCOCC2)o1)c1cccc([N+](=O)[O-])c1`, the molecule was classed as inactive.

Take `O=C(O)c1ccc(-n2nc(C(F)(F)F)c3c2-c2ccoc2CC3)cc1`: the molecule was called inactive.

For `O=C(Nc1ccccc1C(=O)O)c1cccc(C(=O)Nc2ccccc2C(=O)O)c1`, the result was inactive.

On to `O=C(O)c1ccccc1-c1ccccc1C(=O)Nc1ccc2c(c1)C(=O)c1ccccc1-2`, for which the molecule was called inactive.

Take `O=C(NNc1cc(Br)c(O)c(Br)c1)c1ccccc1`: the molecule was classed as inactive.

In the case of `O=C(Nc1cc(C(=O)Nc2ccccc2C(=O)O)cc(C(=O)Nc2ccccc2C(=O)O)c1)c1ccccc1`, the result was inactive.

On to `O=C(O)CCN1C(=O)/C(=C\c2cccc(OCc3ccccc3)c2)SC1=S`, for which the outcome was inactive.

In the case of `O=c1c(C(c2ccc(O)cc2)c2c(O)nc3n(c2=O)CCS3)c(O)nc2n1CCS2`, the call was inactive.

For `O=C1CC(=Nc2ccc([N+](=O)[O-])cc2)NN1c1c(Cl)cc(Cl)cc1Cl`, the call was inactive.

On to `CCOC(=O)Cc1cc(=O)c2c(=O)n(-c3ccccc3)[nH]c2[nH]1`, for which the outcome was inactive.

For the molecule `CCC1(C)Cc2c(C#N)c(N)sc(=S)c2CO1` (stereo not drawn), the result was inactive.

As to `CC(=O)/C(=N/Nc1ccccc1)Sc1nnc(CCc2ccccc2)n1-c1ccccc1`, the molecule was classed as inactive.

For the molecule `CCc1nnc(NS(=O)(=O)c2ccc(NC(=S)NC(=O)/C=C/c3ccc(F)cc3)cc2)s1`, the call was inactive.

As to `CCc1nnc(NS(=O)(=O)c2ccc(NC(=S)NC(=O)/C=C/c3ccc(C(C)C)cc3)cc2)s1`, the molecule was called inactive.

On to `CCc1nnc(NC(=O)CCC(=O)N2CCN(c3ccccn3)CC2)s1`, for which the outcome was inactive.

Turning to `CCOC(=O)Nc1sc(NS(=O)(=O)c2ccccc2)nc1C`, the molecule was classed as inactive.

Consider `CCC(=O)Nc1ccc2nc3c(=O)[nH]c(=S)[nH]c3nc2c1`, for which the molecule was called inactive.

With `C=CCOc1ccc(/C=C2\SC(=S)N(NS(=O)(=O)c3ccc(C)cc3)C2=O)cc1`, the outcome was inactive.

For the molecule `O=C(CNc1cccc2ccccc12)N/N=C/c1ccc(C(=O)O)cc1`, the result was inactive.

As for `CCC1(c2ccccc2)NC(=S)N(c2cccc(C)c2C)N1` (stereo not drawn), the outcome was inactive.

`O=C(O)/C=C/C(=O)c1ccc2c(c1)NC(=O)CO2`: the molecule was classed as inactive.

Consider `COc1cc(/C=C2/SC(=S)N(CC(=O)O)C2=O)ccc1OC(=O)c1cccs1`, for which the call was inactive.

In the case of `CC(C)C(=O)OC1CCS(=O)(=O)c2sccc21` (stereo not drawn), the molecule was called inactive.

Regarding `CCCc1nc(C)c2c(=O)[nH]c(-c3cc(S(=O)(=O)N4CCN(CC)CC4)ccc3OCC)nn12`, the result was inactive.

On to `CCOc1c(Br)cc(CNc2ccc(N3CCN(C(C)=O)CC3)cc2)cc1OC`, for which the molecule was called inactive.

As to `COc1cccc(CNc2ccc(N3CCCCC3)cc2)c1OC`, the result was inactive.

As to `Cc1nn(-c2ccccc2)c(Cl)c1/C=C1\SC(=S)N(CCCCCC(=O)O)C1=O`, the result was inactive.

`CC(=O)Nc1ccc(NS(=O)(=O)c2ccccc2)c2ccccc12`: the result was inactive.

Regarding `CCOc1cc(NS(=O)(=O)c2ccccc2)c(OCC)cc1NC(=O)c1ccco1`, the call was inactive.

Regarding `CCOC(=O)c1c(C)oc2c1cc(NS(=O)(=O)c1ccc(C(=O)O)cc1)c1ccccc12`, the outcome was inactive.

As to `COC(=O)c1c(C)oc2c1cc(NS(=O)(=O)c1ccc(C(=O)O)cc1)c1ccccc12`, the result was inactive.

Consider `COc1ccccc1/C=C1/C(=O)ON=C1C`, for which the molecule was called inactive.

Turning to `Cc1ccc(N2C(=O)c3ccccc3C2C(=O)c2ccc(O)cc2O)cc1` (stereo not drawn), the molecule was called inactive.

Regarding `CC1=C(C#N)c2nc(N)c(C#N)c(C)c2/C1=C\c1ccc(OCC(=O)O)c(Cl)c1`, the result was inactive.

For the molecule `NC(=S)c1cc2cc(Br)ccc2oc1=O`, the molecule was called inactive.

In the case of `CC(=O)C(=Cc1cc(C)n(-c2ccccc2)c1C)C(C)=O`, the outcome was inactive.

`CCN(CCCNc1cc2c(c(N)c1S(=O)(=O)O)C(=O)c1ccccc1C2=O)c1ccccc1`: the molecule was classed as inactive.

Turning to `CCC(=O)Nc1cc(C(=O)O)ccc1Sc1ccc(C)cc1`, the outcome was inactive.

As for `CCOC(=O)Cc1csc(NC(=O)NC2(C(F)(F)F)Oc3ccccc3O2)n1`, the result was inactive.

Regarding `O=C(O)CCCN1C(=O)/C(=C\c2ccco2)SC1=S`, the molecule was called inactive.

For `O=C(O)CCCN1C(=O)/C(=C/C=C/c2ccco2)SC1=S`, the result was inactive.

On to `O=S(=O)([O-])CCC[n+]1c(SCCCS(=O)(=O)O)sc2ccc(Cl)cc21`, for which the outcome was inactive.

Take `O=S(=O)(Nc1ccc(O)c2ccccc12)c1ccc(F)cc1`: the result was inactive.

Consider `O=C(NNS(=O)(=O)c1ccc([N+](=O)[O-])cc1)c1ccc2ccccc2c1O`, for which the result was inactive.

Regarding `N#C/C(=C\c1ccccc1)C(=O)NNS(=O)(=O)c1cccc([N+](=O)[O-])c1`, the molecule was classed as inactive.

Consider `O=C(O)COc1ccccc1/C=N/Nc1ccc(S(=O)(=O)Nc2ccc(Cl)cc2)cc1[N+](=O)[O-]`, for which the outcome was inactive.

As to `O=C(O)CSc1nc(-c2ccc(Cl)cc2)nc2c1oc1ccccc12`, the molecule was classed as inactive.

In the case of `O=C(O)CSc1c(O)c2ccccc2[nH]c1=O`, the molecule was classed as inactive.

As to `O=C(O)c1ccccc1NS(=O)(=O)c1cccc(NS(=O)(=O)c2cc(Br)ccc2Br)c1`, the molecule was called inactive.

Regarding `CCc1ccc(S(=O)(=O)Nc2ccc(O)c3ccccc23)cc1`, the outcome was inactive.

For `Cc1nnc(SCC2=C(C(=O)O)N3C(=O)C(NC(=O)c4cccc(F)c4F)C3SC2)s1` (stereo not drawn), the outcome was inactive.

Take `CC1(OC(=O)CCc2ccccc2)C(=O)C=C2C=C(c3ccc(C#N)cc3)N(Cc3ccccc3)C=C2C1=O` (stereo not drawn): the call was inactive.

For `O=C1NN(c2cccc(Br)c2)C(=O)/C1=C/c1ccc(-c2cc([N+](=O)[O-])ccc2O)o1`, the outcome was inactive.

Turning to `Cc1ccc([C@@H]2CC=C(C(=O)O)[C@H](c3ccc(Br)cc3)N2S(=O)(=O)c2ccccc2C)cc1`, the outcome was inactive.

As to `CCCc1cc(=O)oc2c(CN3CCCC3)c(O)c(Cl)cc12`, the result was inactive.

In the case of `Cc1ccc(CSc2nnc3c(n2)OC2(Nc4ccccc4-3)C(=O)Nc3ccc(F)cc32)cc1` (stereo not drawn), the molecule was classed as inactive.

`CCN(CCCNC(=O)CCc1nc(-c2ccc(OC)cc2)no1)c1cccc(C)c1`: the molecule was classed as inactive.

With `CCN(CC)c1ccc(C2C3CCCCC3(O)CCN2CC(=O)N2CCCCC2)cc1` (stereo not drawn), the result was inactive.

For `CCN(/N=C/c1ccc(N(C)C)cc1)c1nc2ccccc2[nH]1`, the call was inactive.

Take `COc1ccccc1NS(=O)(=O)c1ccc(N/N=C/c2ccccc2OCC(=O)O)c([N+](=O)[O-])c1`: the molecule was classed as inactive.

On to `O=C1NN(c2cccc(Br)c2)C(=O)/C1=C\c1ccccc1`, for which the molecule was classed as inactive.
